Data as given in the supplement of paper PMC10646978.
± gives the standard deviation.

Assays:
Conditions in all cases: modulator concentration 10 µM
[1] = system: RAW-Dual (murine macrophage reporter line); assay: NF-kB reporter (SEAP) activity fold change vs agonist alone; higher = enhanced NF-kB activity
How it was run: (§1)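 RAW-Dual murine macrophage reporter cells were seeded at 50 000 per well in 384-well plates and pre-incubated 1 hour at 37 °C with compound pin-transferred to 10 μM final. After 1 hour, a PRR agonist was added and cells incubated overnight. Supernatant NF-κB (SEAP, QUANTI-Blue, 620 nm absorbance) and IRF (Lucia luciferase, QUANTI-Luc, luminescence) signals were divided by the mean agonist-only control on the same plate to give fold change. Two replicate plates were averaged, with errors by propagation.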

[2] = system: RAW-Dual (murine macrophage reporter line); assay: IRF reporter (Lucia luciferase) activity fold change vs agonist alone; higher = enhanced IRF activity
How it was run: as §1

[3] = system: RAW-Dual (murine macrophage reporter line); assay: viability score (confluency relative to resting cells, overnight) (fraction); higher = more viable, active = viable (0.7 or more)
How it was run: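 A compound met the cutoff when both of two confluency masks exceeded 70% of resting cells. Those masks were made with IncuCyte software from IncuCyte images of RAW-Dual macrophages treated overnight at 10 μM final. This is the basis of the viability score, which is confluency relative to resting cells.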

[4] = agonist: CpG ODN 1826 0.5 ug/mL

## O=C(CCc1ccc(F)c(Cl)c1)NCCn1nccn1
[1]; [4]
  NF-kB reporter: 1.06 ± 0.052
[1]; agonist: LPS 0.1 ug/mL
  NF-kB reporter: 1.06 ± 0.11
[1]; agonist: MPLA […]
  NF-kB reporter: 0.972 ± 0.056
[2]; agonist: 3'3'-cGAMP 10 ug/mL
  IRF reporter: 1 ± 0.068
[2]; agonist: LPS 0.1 ug/mL
  IRF reporter: 1.21 ± 0.076
[2]; agonist: MPLA […]
  IRF reporter: 1.06 ± 0.087
[3]
  viability score: 0.992 (active)

## COc1ccc(N(CC(=O)N(C)Cc2ccccc2)S(C)(=O)=O)cc1OC
[1]; [4]
  NF-kB reporter: 1.08 ± 0.086
[1]; agonist: LPS 0.1 ug/mL
  NF-kB reporter: 1.02 ± 0.083
[1]; agonist: MPLA […]
  NF-kB reporter: 1.05 ± 0.08
[2]; agonist: 3'3'-cGAMP 10 ug/mL
  IRF reporter: 1.03 ± 0.026
[2]; agonist: LPS 0.1 ug/mL
  IRF reporter: 1.45 ± 0.21
[2]; agonist: MPLA […]
  IRF reporter: 1.1 ± 0.18
[3]
  viability score: 1.01 (active)

## O=C(Oc1ccc2ccccc2c1)c1ccccc1
[1]; [4]
  NF-kB reporter: 0.981 ± 0.055
[1]; agonist: LPS 0.1 ug/mL
  NF-kB reporter: 1.06 ± 0.11
[1]; agonist: MPLA […]
  NF-kB reporter: 1.04 ± 0.066
[2]; agonist: 3'3'-cGAMP 10 ug/mL
  IRF reporter: 0.906 ± 0.06
[2]; agonist: LPS 0.1 ug/mL
  IRF reporter: 1.27 ± 0.12
[2]; agonist: MPLA […]
  IRF reporter: 1.12 ± 0.11
[3]
  viability score: 0.975 (active)

## NC(CO)(CO)CO
[1]; [4]
  NF-kB reporter: 1.16 ± 0.24
[1]; agonist: LPS 0.1 ug/mL
  NF-kB reporter: 1.1 ± 0.22
[1]; agonist: MPLA […]
  NF-kB reporter: 1.01 ± 0.11
[2]; agonist: 3'3'-cGAMP 10 ug/mL
  IRF reporter: 0.964 ± 0.11
[2]; agonist: LPS 0.1 ug/mL
  IRF reporter: 1.19 ± 0.12
[2]; agonist: MPLA […]
  IRF reporter: 0.966 ± 0.15
[3]
  viability score: 1 (active)

## Cc1cc2ncc3c(n2n1)CCN(C(=O)c1cnoc1C)C3
[1]; [4]
  NF-kB reporter: 0.857 ± 0.037
[1]; agonist: LPS 0.1 ug/mL
  NF-kB reporter: 0.964 ± 0.077
[1]; agonist: MPLA […]
  NF-kB reporter: 1.02 ± 0.055
[2]; agonist: 3'3'-cGAMP 10 ug/mL
  IRF reporter: 0.972 ± 0.045
[2]; agonist: LPS 0.1 ug/mL
  IRF reporter: 1.11 ± 0.25
[2]; agonist: MPLA […]
  IRF reporter: 1.21 ± 0.43
[3]
  viability score: 0.896 (active)

## CCC1(CC)Cc2ccccc2C(CC(=O)N2CCOCC2)=N1.O=S(=O)(O)O
[1]; [4]
  NF-kB reporter: 0.627 ± 0.058
[1]; agonist: LPS 0.1 ug/mL
  NF-kB reporter: 1.13 ± 0.072
[1]; agonist: MPLA […]
  NF-kB reporter: 1.16 ± 0.096
[2]; agonist: 3'3'-cGAMP 10 ug/mL
  IRF reporter: 0.601 ± 0.044
[2]; agonist: LPS 0.1 ug/mL
  IRF reporter: 0.964 ± 0.074
[2]; agonist: MPLA […]
  IRF reporter: 1.16 ± 0.21
[3]
  viability score: 0.829 (active)

## CCOc1ccc(Nc2nc(Nc3ccc(OCC)cc3)nc(N3CCOCC3)n2)cc1
[1]; [4]
  NF-kB reporter: 0.35 ± 0.02
[1]; agonist: LPS 0.1 ug/mL
  NF-kB reporter: 1.76 ± 0.13
[1]; agonist: MPLA […]
  NF-kB reporter: 2.82 ± 0.16
[2]; agonist: 3'3'-cGAMP 10 ug/mL
  IRF reporter: 1.14 ± 0.083
[2]; agonist: LPS 0.1 ug/mL
  IRF reporter: 4.42 ± 3
[2]; agonist: MPLA […]
  IRF reporter: 4.93 ± 2.5
[3]
  viability score: 0.762 (active)

## Nc1ncnc2c1ncn2C1OC(CO)C(O)C1O (stereo unspecified)
[1]; [4]
  NF-kB reporter: 0.951 ± 0.078
[1]; agonist: LPS 0.1 ug/mL
  NF-kB reporter: 0.93 ± 0.079
[1]; agonist: MPLA […]
  NF-kB reporter: 1.29 ± 0.13
[2]; agonist: 3'3'-cGAMP 10 ug/mL
  IRF reporter: 1.15 ± 0.043
[2]; agonist: LPS 0.1 ug/mL
  IRF reporter: 1.2 ± 0.22
[2]; agonist: MPLA […]
  IRF reporter: 1.23 ± 0.27
[3]
  viability score: 1.04 (active)

## COc1ccc(-c2cc(CNC(=O)c3c(F)cccc3F)no2)cc1
[1]; [4]
  NF-kB reporter: 0.713 ± 0.041
[1]; agonist: LPS 0.1 ug/mL
  NF-kB reporter: 0.742 ± 0.11
[1]; agonist: MPLA […]
  NF-kB reporter: 0.744 ± 0.042
[2]; agonist: 3'3'-cGAMP 10 ug/mL
  IRF reporter: 0.878 ± 0.081
[2]; agonist: LPS 0.1 ug/mL
  IRF reporter: 1.4 ± 0.22
[2]; agonist: MPLA […]
  IRF reporter: 1.72 ± 0.45
[3]
  viability score: 0.947 (active)

## CN1CCN(CCCN2c3ccccc3Sc3ccc(C(F)(F)F)cc32)CC1.Cl.Cl
[1]; [4]
  NF-kB reporter: 0.958 ± 0.043
[1]; agonist: LPS 0.1 ug/mL
  NF-kB reporter: 1.03 ± 0.11
[1]; agonist: MPLA […]
  NF-kB reporter: 1.3 ± 0.11
[2]; agonist: 3'3'-cGAMP 10 ug/mL
  IRF reporter: 0.788 ± 0.056
[2]; agonist: LPS 0.1 ug/mL
  IRF reporter: 1.12 ± 0.22
[2]; agonist: MPLA […]
  IRF reporter: 1.22 ± 0.39
[3]
  viability score: 1.02 (active)

## COc1ccc(Cl)cc1C(=O)Nc1ccc(NC(=O)c2ccccc2)cc1
[1]; [4]
  NF-kB reporter: 0.907 ± 0.079
[1]; agonist: LPS 0.1 ug/mL
  NF-kB reporter: 1.12 ± 0.11
[1]; agonist: MPLA […]
  NF-kB reporter: 0.949 ± 0.057
[2]; agonist: 3'3'-cGAMP 10 ug/mL
  IRF reporter: 0.937 ± 0.023
[2]; agonist: LPS 0.1 ug/mL
  IRF reporter: 1.34 ± 0.2
[2]; agonist: MPLA […]
  IRF reporter: 1.09 ± 0.25
[3]
  viability score: 1.02 (active)

## O=C(COC(=O)c1ccc(Cl)c([N+](=O)[O-])c1)c1ccc(Cl)cc1
[1]; [4]
  NF-kB reporter: 0.942 ± 0.072
[1]; agonist: LPS 0.1 ug/mL
  NF-kB reporter: 0.978 ± 0.081
[1]; agonist: MPLA […]
  NF-kB reporter: 0.99 ± 0.093
[2]; agonist: 3'3'-cGAMP 10 ug/mL
  IRF reporter: 0.929 ± 0.035
[2]; agonist: LPS 0.1 ug/mL
  IRF reporter: 1.22 ± 0.18
[2]; agonist: MPLA […]
  IRF reporter: 1.36 ± 0.29
[3]
  viability score: 1.01 (active)

## Cl.Nc1c(Br)cc(Br)cc1CNC1CCC(O)CC1 (stereo unspecified)
[1]; [4]
  NF-kB reporter: 0.911 ± 0.074
[1]; agonist: LPS 0.1 ug/mL
  NF-kB reporter: 0.95 ± 0.1
[1]; agonist: MPLA […]
  NF-kB reporter: 1.04 ± 0.03
[2]; agonist: 3'3'-cGAMP 10 ug/mL
  IRF reporter: 0.908 ± 0.065
[2]; agonist: LPS 0.1 ug/mL
  IRF reporter: 0.94 ± 0.096
[2]; agonist: MPLA […]
  IRF reporter: 0.999 ± 0.079
[3]
  viability score: 0.998 (active)
